Laboratory results reported in publication PMC5540273 (PLoS ONE, 2017).
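Further: KINOMEscan kinase panel screen.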

What follows are molecules tested on T1, YES. Details: concentration: 1 μM, replicates: in singlicate; n = 1.
T1 construct: gene YES1
For Oc1cc(Nc2ccnc3cc(I)ccc23)ccc1F [GW552771], the “%Inh” value was 26%. With COc1ccc(Nc2nccc(NCCNC(=O)c3cc4ccccc4s3)n2)cc1 [GSK1379896] the “%Inh” value was 5%. With CCS(=O)(=O)c1ccc(OC)c(Nc2nccc(-c3c(-c4cccc(NC(=O)c5c(F)cccc5F)c4)nn4ncccc34)n2)c1 [GSK326180] the “%Inh” value was 90.1%. With COc1cccc(C(=O)Nc2cccc(Oc3ccc4nc(NC(=O)C5CC5)cn4n3)c2)c1 the “%Inh” value was 92.7%. For CN(C)Cc1ccc(-c2ccc3c(Nc4ccc(Oc5ccccn5)cc4)ccnc3c2)o1 [GW567148], the “%Inh” value was 64%. Clc1ccc(-c2nn3ncccc3c2-c2ccnc(Nc3ccc4c(c3)OCCO4)n2)cc1 [GW829116] was tested, and the “%Inh” value was 45%. With Cl.c1ccc(-c2ccc3c(Nc4ccc5[nH]ccc5c4)ccnc3c2)nc1 [GW440138] the “%Inh” value was 40%. For Fc1ccc(-c2ncn(C3CCNCC3)c2-c2ccnc(Oc3ccc(-c4ccccc4)cc3)n2)cc1 [SB-245391], the “%Inh” value was 0%. For O=C(Nc1cccc(Oc2ccc3nc(NC(=O)C4CC4)cn3n2)c1)c1ccccc1C(F)(F)F, the “%Inh” value was 50%. COc1cccc(C2=C(Nc3ccc(Cl)c(C(=O)O)c3)C(=O)NC2=O)c1 [SB-390769] was tested, and the “%Inh” value was 8%. Cc1ccc(C(=O)Nc2ccc(Nc3ccnc4cc(-c5nccs5)ccc34)cc2O)cc1.Cl [GW494702] was tested, and the “%Inh” value was 33%. In the case of Cc1ccc(C)c(NC(=O)NC2CCN(c3ccnc(Nc4ccc(F)cc4)n3)C2)c1 (centres unmarked) [GSK1379720], the “%Inh” value is reported as 9%. In the case of COc1ccc(-c2coc3ccc(-c4nnc(SCc5ccc(OC)c(C(F)(F)F)c5)o4)cc23)cc1, the “%Inh” value is reported as 12%. For COc1cc(Nc2ncc3c(C)nc(-c4cc5ccccc5[nH]4)n3n2)cc(OC)c1OC [GW869516], the “%Inh” value was 47%. For O=C(NC1CCN(c2ccnc(Nc3ccc(F)cc3)n2)C1)c1cc2ccccc2s1 (centres unmarked) [GSK1379716], the “%Inh” value was 20%. With Cn1cc(-c2ccc3c(c2)CCN3C(=O)Cc2cccc(Cl)c2)c2c(N)ncnc21 [GSK2606590] the “%Inh” value was 21%. For COC(=O)Nc1nc2ccc(Oc3ccc(NC(=O)Nc4cc(C(F)(F)F)ccc4F)cc3)cc2n1C.Cl [GW692089], the “%Inh” value was 0%. With O=C(O)C(F)(F)F.O=C(O)C(F)(F)F.O=c1[nH]ccc2nc(N[C@@H]3CCCNC3)nc(Nc3ccc(S(=O)(=O)N4CCOCC4)cc3)c12 [GSK2177277] the “%Inh” value was 75%. CCn1c(-c2nonc2N)nc2c(C#CC(C)(C)O)ncc(OCCCCN)c21.O=C(O)C(F)(F)F.O=C(O)C(F)(F)F [GSK507274] was tested, and the “%Inh” value was 16%.

These molecules were tested on T2, YSK1. Details: concentration: 1 μM, replicates: in singlicate; n = 1.
T2 construct: gene STK25
CN1CCN(Cc2cccc(-c3ccc4c(Nc5ccc(Oc6ccccc6)cc5)ccnc4c3)c2)CC1 [GW578342] was tested, and the “%Inh” value was 12%. With O=C(Nc1ccccc1F)NC1CCN(c2ccnc(Nc3ccc(F)cc3)n2)CC1 [GSK1379800] the “%Inh” value was 0%. With Cl.c1ccc(-c2ccc3c(Nc4ccc5[nH]ncc5c4)ccnc3c2)nc1 [GW440137] the “%Inh” value was 9%. For CCn1c(-c2nonc2N)nc2c(C#CC(C)(C)O)nc(OC[C@H](N)c3ccccc3)cc21 [GSK943949], the “%Inh” value was 0%. O=C(Nc1cccc(-c2nn3ccccc3c2-c2ccnc(Nc3cccc(C(F)(F)F)c3)n2)c1)c1c(F)cccc1F [GSK292658] was tested, and the “%Inh” value was 0%. For Cn1cc(-c2ccc3c(c2)CCN3C(=O)Cc2cccc(F)c2)c2c(N)ncnc21 [GSK2603358], the “%Inh” value was 31%. In the case of COc1cc(Nc2nccc(N3CCC(NC(=O)c4cc5ccccc5s4)C3)n2)cc(OC)c1OC (centres unmarked) [GSK1379760], the “%Inh” value is reported as 17%. For COCCOCCOc1cc2ncc3c4ccc(C#N)cc4[nH]c3c2cc1OC, the “%Inh” value was 0%. In the case of Cl.Cl.NCC(NC(=O)c1cc(-c2ccccc2)c(-c2ccnc3[nH]ccc23)s1)c1ccccc1 (centres unmarked) [GSK1321561], the “%Inh” value is reported as 0%. With COc1cc(Nc2nccc(-c3c(-c4cccc(NC(=O)c5c(F)cccc5F)c4)nn4ncccc34)n2)cc(OC)c1OC [GSK327238] the “%Inh” value was 56%. With CN(C)S(=O)(=O)c1cc(-c2ccc3nccc(-c4cccc(S(N)(=O)=O)c4)c3c2)cnc1N [GSK1669921] the “%Inh” value was 0%. In the case of Cl.Cl.NCC(NCc1ccc(-c2ccnc3[nH]ccc23)s1)c1ccccc1 (centres unmarked) [GSK1321565], the “%Inh” value is reported as 0%. For Cc1ccc(S(=O)(=O)Nc2ccc(Nc3nccc(Nc4cccc5[nH]ncc45)n3)cc2)cc1 [GSK581271], the “%Inh” value was 13%. In the case of CC(=O)Nc1nc2cnc(Nc3cc(NC(=O)c4cccc(C5(C#N)CC5)c4Cl)ccc3C)nc2s1, the “%Inh” value is reported as 0%. For CNC(=O)c1ccccc1Nc1nc(Nc2ccc(N3CCOCC3)cc2)ncc1Cl.Cl [GSK1576028], the “%Inh” value was 68%. For Cc1ccc(C(=O)N2CC[C@@H](O)C2)cc1-n1c(C)cc(OCc2ccc(F)cc2F)c(Br)c1=O, the “%Inh” value was 0%. COc1ccc(Nc2nccc(N3CCC(NC(=O)Nc4cccc(OC)c4)C3)n2)cc1 (centres unmarked) [GSK1379742] was tested, and the “%Inh” value was 0%. In the case of Cl.Cl.NCC(C(=O)Nc1cc(Br)c(-c2ccnc3[nH]ccc23)s1)c1ccccc1 (centres unmarked) [GSK1269851], the “%Inh” value is reported as 0%. For Oc1cc(Nc2ccnc3cc(I)ccc23)ccc1F [GW552771], the “%Inh” value was 0%. COc1ccc(Nc2nccc(NCCNC(=O)c3cc4ccccc4s3)n2)cc1 [GSK1379896] was tested, and the “%Inh” value was 0%. CCS(=O)(=O)c1ccc(OC)c(Nc2nccc(-c3c(-c4cccc(NC(=O)c5c(F)cccc5F)c4)nn4ncccc34)n2)c1 [GSK326180] was tested, and the “%Inh” value was 0%. In the case of COc1cccc(C(=O)Nc2cccc(Oc3ccc4nc(NC(=O)C5CC5)cn4n3)c2)c1, the “%Inh” value is reported as 0%. CN(C)Cc1ccc(-c2ccc3c(Nc4ccc(Oc5ccccn5)cc4)ccnc3c2)o1 [GW567148] was tested, and the “%Inh” value was 0%. Clc1ccc(-c2nn3ncccc3c2-c2ccnc(Nc3ccc4c(c3)OCCO4)n2)cc1 [GW829116] was tested, and the “%Inh” value was 0%. In the case of Cl.c1ccc(-c2ccc3c(Nc4ccc5[nH]ccc5c4)ccnc3c2)nc1 [GW440138], the “%Inh” value is reported as 0%. With Fc1ccc(-c2ncn(C3CCNCC3)c2-c2ccnc(Oc3ccc(-c4ccccc4)cc3)n2)cc1 [SB-245391] the “%Inh” value was 18%. With O=C(Nc1cccc(Oc2ccc3nc(NC(=O)C4CC4)cn3n2)c1)c1ccccc1C(F)(F)F the “%Inh” value was 9%. In the case of COc1cccc(C2=C(Nc3ccc(Cl)c(C(=O)O)c3)C(=O)NC2=O)c1 [SB-390769], the “%Inh” value is reported as 0%. In the case of Cc1ccc(C(=O)Nc2ccc(Nc3ccnc4cc(-c5nccs5)ccc34)cc2O)cc1.Cl [GW494702], the “%Inh” value is reported as 0%. In the case of Cc1ccc(C)c(NC(=O)NC2CCN(c3ccnc(Nc4ccc(F)cc4)n3)C2)c1 (centres unmarked) [GSK1379720], the “%Inh” value is reported as 0%. With COc1ccc(-c2coc3ccc(-c4nnc(SCc5ccc(OC)c(C(F)(F)F)c5)o4)cc23)cc1 the “%Inh” value was 0%. With COc1cc(Nc2ncc3c(C)nc(-c4cc5ccccc5[nH]4)n3n2)cc(OC)c1OC [GW869516] the “%Inh” value was 0%. With O=C(NC1CCN(c2ccnc(Nc3ccc(F)cc3)n2)C1)c1cc2ccccc2s1 (centres unmarked) [GSK1379716] the “%Inh” value was 19%. Cn1cc(-c2ccc3c(c2)CCN3C(=O)Cc2cccc(Cl)c2)c2c(N)ncnc21 [GSK2606590] was tested, and the “%Inh” value was 18%. For COC(=O)Nc1nc2ccc(Oc3ccc(NC(=O)Nc4cc(C(F)(F)F)ccc4F)cc3)cc2n1C.Cl [GW692089], the “%Inh” value was 0%. In the case of O=C(O)C(F)(F)F.O=C(O)C(F)(F)F.O=c1[nH]ccc2nc(N[C@@H]3CCCNC3)nc(Nc3ccc(S(=O)(=O)N4CCOCC4)cc3)c12 [GSK2177277], the “%Inh” value is reported as 94.2%. CCn1c(-c2nonc2N)nc2c(C#CC(C)(C)O)ncc(OCCCCN)c21.O=C(O)C(F)(F)F.O=C(O)C(F)(F)F [GSK507274] was tested, and the “%Inh” value was 0%.
